High-throughput results: PubChem BioAssay, National Center for Advancing Translational Sciences (NCATS)
A selection: hits, their analogues and other compounds. The true share with any hit is near 7.8%.
HCV inh: HCV inhibition; Potency, µM (highest dose often 41.8 µM), actives largely listed as inhibitors; 340,000 tested, 3.4% active; Huh7.5.1 HCVcc-Cre infection, luciferase reporter, 44 h; active = well fitted inhibition curve with a large enough effect; inconclusive = small, poorly fitted or top-dose-only effect, or another doubt; inactive = no such curve, though single readings can be large or run the other way
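Luciferase read-out (15 sec integration) after a 15 min room-temperature substrate step quantifies HCVcc-Cre infection. Cells, 1,000 per well, had compound added 4 h post-plating, then virus at ~0.5 moi, and were cultured 44 h.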
VACV Venus inh: vaccinia inhibition (Venus reporter). Potency, µM (titrated, usually from 36.5 µM), actives largely listed as inhibitors. AID 720580. 330,000 tested, 0.46% active. Vaccinia virus Venus reporter expression, fluorescence; calls by dose curve; tested in A549 cells; also: nearly all actives have a fitted effect of over 30% in size
Marburg entry inh: blocks Marburg virus binding to or entry into cells. Marburg virus pseudotyped entry inhibition, cell reporter. Potency, µM (highest dose often 37.8 µM), actives largely listed as inhibitors. 300,000 tested, 1.8% active. AID 540276; calls by dose curve; tested in HEK293 cells
Vaccinia mCherry: inhibitors of vaccinia virus infection (mCherry reporter signal); Vaccinia virus mCherry reporter infection, fluorescence; Potency, µM (highest dose often 36.5 µM), hits mostly inhibitors; 310,000 tested, 0.63% active; calls by dose curve; tested in A549 cells; also: nearly all actives have a fitted effect of over 35% in size
Lassa entry inh: Lassa virus entry inhibition; Potency, µM (top dose mostly 37.9 µM), actives largely listed as inhibitors; Lassa virus pseudotype entry inhibition, cell reporter; 300,000 tested, 1.2% active; AID 540256; calls by dose curve; tested in HEK293 cells; also: nearly all actives have a fitted effect of over 50% in size
HCMV inh: blocks human cytomegalovirus replication; HFF cells, HCMV-luciferase reporter, 72 h; hits give low values; activity change, negative = inhibition, % at 57.5 µM; 410,000 tested, 4.5% active; in the data active = activity change below about -60%; inconclusive = no clear call, values can overlap the other calls; inactive = above about -39%
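HFF cells seeded 16 h at 37C, treated with compounds, infected with luciferase-reporter HCMV at MOI 1 PFU/cell; luciferase read at 72 h post infection, normalized to buffer-only and Salinomycin controls.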
Large screens that a line does not name were inactive; ! = not confirmed by another sample.

CC(=O)Nc1ccc(/C=C/c2nc3ccccc3o2)cc1	HCV inh inconclusive (no result: VACV Venus inh, Marburg entry inh, Vaccinia mCherry, Lassa entry inh)
CCOC(=O)CCCN1C(=O)CCn2nc(-c3cn(C)c4ccccc34)cc21	Marburg entry inh inconclusive (no result: HCV inh)
CC(NC(=O)C1CC1)c1nnc2n1CCN(Cc1cccc(F)c1F)CC2 (configuration not stated)	none (no result: HCV inh, Marburg entry inh, Lassa entry inh, HCMV inh)
COc1ccc(NS(=O)(=O)c2ccc3nc(COc4ccc(C#N)cc4)[nH]c3c2)cc1	HCV inh 13µM
O=c1[nH]cnc2c1[nH]c(=S)n2C1O[C@@H](CO)[C@H](O)[C@@H]1O (some centres not stated)	none (no result: HCV inh, Marburg entry inh, Lassa entry inh, HCMV inh)
COC(=O)[C@@H]1[C@@H](CO)[C@@H]2Cn3c(ccc(Br)c3=O)[C@@H]2N1C(=O)CN(C)C	none (no result: HCV inh, VACV Venus inh, Marburg entry inh, Vaccinia mCherry, Lassa entry inh)
O=[N+]([O-])c1ccc(Cl)c(/C=N/N2CCN(Cc3ccc(Cl)cc3)CC2)c1	none (no result: VACV Venus inh, Vaccinia mCherry)
O=C(NNc1nc(-c2ccccc2)cs1)c1ccc(F)cc1	HCMV inh -80
CC1(c2ccc(Cl)cc2)CC(C)(C)N(C(=O)c2cccc(F)c2)c2ccccc21 (configuration not stated)	HCMV inh -64.8 (no result: HCV inh, Marburg entry inh)
COc1ccc(N(Cc2ccccc2)S(=O)(=O)c2cccc(C(=O)Nc3ccccn3)c2)cc1	HCV inh inconclusive, Marburg entry inh inconclusive, Lassa entry inh 13µM, HCMV inh inconclusive
CCCCCCN1C[C@H](O)[C@@H](n2cc(COC(=O)c3ccccc3)nn2)C[C@@H]1c1ccc(C)cc1	none (no result: HCV inh, Marburg entry inh, Lassa entry inh)
C=CCN(c1ccccc1)S(=O)(=O)c1cccc(C(=O)Nc2ncccc2O)c1	Lassa entry inh inconclusive (no result: HCMV inh)
COC(=O)c1ccccc1NC(=O)Cn1c(=O)n(Cc2ccc(C(=O)NCc3ccc4c(c3)OCO4)cc2)c(=O)c2ccccc21	Lassa entry inh inconclusive (no result: HCV inh)
COc1cccc(CNCCC2=C3C=CC=CC3N=C2)c1 (configuration not stated)	Marburg entry inh 11µM (no result: HCV inh, VACV Venus inh, Vaccinia mCherry, Lassa entry inh, HCMV inh)
COc1cc(/C=N\NC(=O)CNC(=O)C(c2ccccc2)c2ccccc2)ccc1O	HCV inh inconclusive
COc1ccc(C(=O)Nn2c(SCC(=O)NC3CCCCC3)nc3ccccc3c2=O)cc1	Marburg entry inh inconclusive, Lassa entry inh inconclusive (no result: VACV Venus inh, Vaccinia mCherry)
CC(=O)OCC1=C(C(=O)O)N2C(=O)[C@@H](NC(=O)Cc3cccs3)[C@H]2SC1	HCV inh 0.56µM!, Marburg entry inh inconclusive
O=C(CN1C(=O)COc2ccccc21)NCCN1CCOCC1	HCMV inh -74.9
COc1cccc(-n2c(SC)nnc2C2CCN(Cc3nc4ccccc4s3)CC2)c1	none (no result: HCV inh, Marburg entry inh, Lassa entry inh, HCMV inh)
CC(C)Cn1cc(C(=O)N2CCN(c3ccccn3)CC2)c2c3ccccc3n(C)c2c1=O	HCV inh inconclusive, Marburg entry inh 16µM, Lassa entry inh 6.5µM (no result: VACV Venus inh, Vaccinia mCherry)
COc1ccc(COC(=O)C2=C(C)NC(=O)NC2c2ccc(F)cc2)cc1 (configuration not stated)	HCV inh inconclusive, Marburg entry inh inconclusive, Lassa entry inh inconclusive, HCMV inh -75
CCOC(=O)C1=C(C)NC(=O)NC1c1ccc(-c2ccccc2F)o1 (configuration not stated)	HCV inh inconclusive, Lassa entry inh inconclusive, HCMV inh -61
CCOC(=O)[C@H]1[C@H]2COc3ccc(Cl)cc3[C@@H]2N2C(=O)CN(Cc3ccc(F)cc3)C(=O)[C@@]12C	none (no result: Marburg entry inh, Lassa entry inh)
O=C(Nc1cccc(OCC(=O)N2CCOCC2)c1)c1cccc([N+](=O)[O-])c1	none (no result: VACV Venus inh, Vaccinia mCherry)
O=C(CCN1C(=O)COc2ccccc21)NCCN1CCOCC1	none
CCOC(=O)c1ccc(N2CCN(c3cccc(Cl)c3)CC2)c(NC(=O)Nc2ccc(Cl)cc2)c1	none (no result: HCV inh, Marburg entry inh)
COc1ccc(C(=O)Nc2cc3c(cc2OC)CCCC3)cc1Br	HCV inh inconclusive, Marburg entry inh inconclusive
O=C(Nc1ccc(Br)cc1F)c1cnn2c1NC(=C1CC1)C=C2C(F)F	none (no result: HCV inh, Marburg entry inh, Lassa entry inh, HCMV inh)
O=C(c1cc2ccc3cccnc3c2[nH]1)N1CCCCC1	HCMV inh -67.2 (no result: HCV inh, Marburg entry inh)
CC(NC(=O)c1ccc([N+](=O)[O-])o1)C1CC2CCC1C2 (configuration not stated)	HCV inh 11µM, Vaccinia mCherry inconclusive, Lassa entry inh inconclusive (no result: HCMV inh)
O=C(COC(=O)c1ccccc1O)NCc1ccccc1Cl	HCV inh inconclusive, HCMV inh -65 (no result: VACV Venus inh, Marburg entry inh, Vaccinia mCherry, Lassa entry inh)
CC1=C(C(=O)Nc2ccc(C)cc2C)C(c2ccccc2F)n2nc(SCC(=O)c3ccc(C)cc3)nc2N1 (configuration not stated)	none (no result: HCV inh, Marburg entry inh)
O=C(c1cccc(Cl)c1)N1CCC(c2nc3c(nnn3Cc3ccc(F)cc3F)c(=O)[nH]2)CC1	none (no result: HCV inh)
Cc1cc(C)cc(NC(=O)Cn2c(=O)oc3cc(S(=O)(=O)N4CCCC4)ccc32)c1	none (no result: HCV inh)
Cc1ccc2cccc(NC(=O)C(C)(C)Oc3ccc(Br)cc3)c2n1	none (no result: HCV inh)
C=CCc1ccccc1OCC(O)CN1CCN(CCN2C(=O)c3cccc4cccc(c34)C2=O)CC1 (configuration not stated)	HCV inh 14µM, VACV Venus inh inconclusive, Marburg entry inh 11µM, Vaccinia mCherry inconclusive, Lassa entry inh inconclusive
CN(C)CCNc1oc(COc2ccc(-c3ccccc3)cc2)nc1C#N	HCV inh 10µM, Marburg entry inh inconclusive, Lassa entry inh inconclusive
O=C(Nc1ccc2nc(-c3ccccc3)oc2c1)c1ccco1	HCV inh 10µM
COc1ccc(-n2c(=S)[nH]c3cc(C(=O)Nc4cc(C(N)=O)ccc4OC)ccc3c2=O)c(OC)c1	none
CN(C)S(=O)(=O)c1cccc(NC(=O)c2ccc(S(=O)(=O)N3CCCCC3)cc2)c1	HCV inh inconclusive, Marburg entry inh inconclusive, Vaccinia mCherry inconclusive
COc1ccc(C)cc1NS(=O)(=O)c1cc(Br)cc2c1N(C(C)=O)C(C)C2 (configuration not stated)	HCMV inh inconclusive (no result: HCV inh)
OC(COC(c1ccc(Cl)cc1)c1ccc(Cl)cc1)CN1CCCC1 (configuration not stated)	HCV inh 5.62µM, Marburg entry inh inconclusive, Lassa entry inh inconclusive (no result: VACV Venus inh, Vaccinia mCherry)
CCCCN1C(=O)c2[nH]nc(-c3ccccc3O)c2C1c1cc(Br)c(O)c(OC)c1 (configuration not stated)	Lassa entry inh inconclusive (no result: HCV inh)
O=C(CNC(=O)c1cccc(Br)c1)N/N=C/c1ccc[nH]1	HCV inh 3.2µM, Marburg entry inh 6.3µM, Lassa entry inh inconclusive, HCMV inh inconclusive
CC1(C)O[C@H]2[C@@H](O1)[C@@H](C(=O)Nc1cc(F)ccc1F)O[C@@H]1OC(C)(C)O[C@@H]12	HCMV inh -89 (no result: HCV inh)
O=C(Nc1nc(-c2ccc3c(c2)OCCO3)cs1)c1ccco1	none (no result: HCV inh, VACV Venus inh, Marburg entry inh, Vaccinia mCherry, Lassa entry inh)
C#CCN1C(=O)[C@]2(O[C@H](COc3ccccc3)CC3=C2CCC3)c2ccccc21	Lassa entry inh inconclusive (no result: HCV inh, VACV Venus inh, Vaccinia mCherry, HCMV inh)
O=C1CC(Sc2nnnn2-c2ccccc2)C(=O)N1c1cccc(Cl)c1 (configuration not stated)	HCV inh inconclusive, Marburg entry inh inconclusive, Lassa entry inh inconclusive, HCMV inh -62 (no result: Vaccinia mCherry)
CN(C)c1ccc(C(=O)Nc2cccc(S(=O)(=O)N3CCCC3)c2)cc1	HCV inh inconclusive (no result: VACV Venus inh, Marburg entry inh, Vaccinia mCherry, Lassa entry inh)
COc1ccc(-n2c(=S)[nH]c3cc(C(=O)Nc4ccc(C)c(F)c4)ccc3c2=O)c(OC)c1	HCV inh 11µM, VACV Venus inh inconclusive, Marburg entry inh inconclusive, Lassa entry inh inconclusive, HCMV inh -76
